Screening results deposited in PubChem BioAssay by National Center for Advancing Translational Sciences (NCATS).
VACV mCherry inh = inhibitors of vaccinia virus infection (mCherry reporter signal); actives 0.63% (n = 310,000); AID 720579; Potency, µM (top dose mostly 36.5 µM), usual class: inhibitors; Vaccinia virus mCherry reporter infection, fluorescence; calls by dose curve; tested in A549 cells; note: nearly all actives have a fitted effect of over 35% in size
VACV Venus inh = inhibitors of vaccinia virus (Venus reporter); Vaccinia virus Venus reporter expression, fluorescence; Potency, µM (doses to about 36.5 µM), actives largely listed as inhibitors; actives 0.46% (n = 330,000); AID 720580; calls by dose curve; tested in A549 cells; note: nearly all actives have a fitted effect of over 30% in size
Lassa entry inh = inhibitors of Lassa virus binding or cell entry | Potency, µM (top dose mostly 37.9 µM), hits mostly inhibitors | Lassa virus pseudotype entry inhibition, cell reporter | actives 1.2% (n = 300,000); calls by dose curve; tested in HEK293 cells; note: nearly all actives have a fitted effect of over 50% in size
HCV inh = inhibitors of hepatitis C virus infection; Huh7.5.1 HCVcc-Cre infection, luciferase reporter, 44 h; Potency, µM (highest dose often 41.8 µM), hits mostly inhibitors; actives 3.4% (n = 340,000); active = well fitted inhibition curve with a large enough effect; inconclusive = small, poorly fitted or top-dose-only effect, or another doubt; inactive = no such curve, though single readings can be large or run the other way
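Luciferase read-out (15 sec integration) after a 15 min room-temperature substrate step quantifies HCVcc-Cre infection. Cells, 1,000 per well, had compound added 4 h post-plating, then virus at ~0.5 moi, and were cultured 44 h.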
MARV entry inh = blocks Marburg virus binding to or entry into cells; Marburg virus pseudotyped entry inhibition, cell reporter; Potency, µM (doses to about 37.8 µM), actives largely listed as inhibitors; actives 1.8% (n = 300,000); AID 540276; calls by dose curve; tested in HEK293 cells
Numbers stand for hits; 0 = inactive; ? = inconclusive; - = not tested or not shown; ! = not confirmed by another sample; [ ] = another dose, or the depositor's remark. Rows were chosen to be rich in hits. Some 4.6% of all compounds tested hit in one or more screens of this group.

SMILES	VACV mCherry inh	VACV Venus inh	Lassa entry inh	HCV inh	MARV entry inh
CC(C)NC(=O)C1=CC(c2ccc3c(c2)OCO3)=NS(=O)(=O)N1C	0	0	?	-	0
CCc1ccc(CNC(=O)C2CCN(C(=O)c3ccc(-n4ccc5ccccc54)s3)CC2)cc1	0	0	?	-	-
O=C(NNC(=O)c1ccc(O)c(Cl)c1)c1cccc(S(=O)(=O)N2CCOCC2)c1	0	0	0	0	10µM
O=C1CN(C(=O)CSc2nc(-c3ccc(Cl)cc3)cs2)c2ccccc2N1	?	?	0	14µM	?
Cc1cc(N(C)C)cc(C)c1/C=C/c1ccnc2ccccc12	0	0	-	-	-
N#Cc1c(NCCN)nc(NCc2ccccc2)c2c1CCN(Cc1ccccc1)C2	0	0	0	?	?
CCOc1cccc(C(=O)Nc2ccccc2N2CCN(C(=O)C(C)C)CC2)c1	0	0	?	0	?
COc1ccc(C(=O)Nc2cc(C(=O)NCCc3ccccc3)ccc2Cl)cc1	0	0	0	8.9µM	0
COc1cccc(CC(=O)OC(C)C(=O)Nc2ccc(Cl)cn2)c1 (centres undefined)	0	0	0	0	0
Cn1c(=O)c2[nH]c(CCCCCCCCc3nc4ccccc4[nH]3)nc2n(C)c1=O	?	0	11.2µM	?	?
CCOc1ccccc1NC(=O)c1nc(SCc2ccccc2F)ncc1Cl	0	0	-	-	-
COc1ccc(C(=O)COC(=O)c2cc([N+](=O)[O-])ccc2N2CCOCC2)c(OC)c1	0	0	0	1µM	2.2µM
CCc1ccc(NC(=O)CSc2nnc(-c3nonc3NC(C)=O)n2-c2ccccc2)cc1	0	0	0	-	?
O=c1nc(N/N=C/C=C/c2ccccc2)cn[nH]1	0	0	2.2µM	0	0
COc1ccc(CCNC(=O)c2cc(=O)[nH]c3ccc(S(=O)(=O)N4CCCCC4C)cc23)cc1OC (centres undefined)	0	0	0	-	-
CC(C)N(C(=O)[C@H]1C[C@H](CC(=O)NCCC2=CCCCC2)C(=O)N2CCc3c([nH]c4ccc(Cl)cc34)[C@]12C)C(C)C	?	15.8µM	-	0	-
CCOC(=O)OC[C@H]1O[C@H](C#Cc2ccc(C)cc2C)C=C[C@H]1OC(=O)OCC	-	-	-	-	0
Cc1cnn(-c2cc(N/N=C/c3ccccc3Cl)ncn2)c1	0	0	0	0	0
CCSc1nc2ccccc2n1CC(N)=O	-	-	0	0	0
Cc1csc(NC(=O)c2ccc(Cn3nc(C)c(Br)c3C)o2)n1	?	?	11µM	10µM	?
CCN(CC)CCN(C(=O)c1ccc2c(c1)CCCC2)c1nc2ccc(F)cc2s1	0	0	0	?	?
COC(=O)c1ccc(-c2nc3ccccc3[nH]2)cc1	0	0	7.3µM	0	1.8µM
O=C(O)c1cc(N(Cc2ccccc2O)Cc2cc(O)ccc2O)ccc1O	0	0	-	-	-
COc1ccc(CCN(C)Cc2ccc(F)cc2F)cc1OC	0	0	0	0	0
O=C1[C@@H]2CC=C(Cl)C[C@H]2C(=O)N1CNc1ccccn1	-	-	-	-	0
SMILES	VACV mCherry inh	VACV Venus inh	Lassa entry inh	HCV inh	MARV entry inh
O=C(CN1CCCCCCC1)N/N=C/c1ccc([N+](=O)[O-])o1	11µM	10µM	?	?	?
O=C(Nc1ccc2[nH]c(=O)[nH]c2c1)c1ccc([N+](=O)[O-])o1	-	-	-	10µM	-
CCCCCCOC(=O)C[N+](C)(C)CCOC1CC2CCC1(C)C2(C)C (centres undefined)	-	-	0	0	0
CN(C)C(=O)Oc1c(Cl)cc(Cl)c2cccnc12	0	0	0	0	0
COc1ccc([C@@H]2NC3=C(CCC3)[C@@]3(C#N)C(OC)(OC)N=C(N)[C@]23C#N)cc1	-	-	-	-	0
COc1cccc(NC(=O)c2cc(Cl)nnc2Cl)c1	6.3µM	?	?	?	?
Cc1ccc(-c2cn3c(n2)sc2cc(C(=O)NC(C)C45CC6CC(CC(C6)C4)C5)ccc23)cc1 (centres undefined)	0	0	0	-	-
O=C(NC1CC1)c1cc2c(s1)-c1ccccc1OC2	?	?	-	11µM	-
O=C(c1ccco1)N1CCN(C(=O)c2ccc(-c3cccc(C(F)(F)F)c3)o2)CC1	0	0	5µM	0	?
CN(C)CCN(Cc1ccccc1)S(=O)(=O)c1ccc2[nH]c(=O)ccc2c1	0	0	0	-	-
Cc1ccc2cc(C#N)c(NCCNC(=O)C3CC3)nc2c1C	-	-	0	10µM	?
Cc1c(Cl)cccc1NC(=O)CC(c1ccc(F)cc1)N1Cc2ccccc2C1=O (centres undefined)	0	0	0	-	-
Cc1ccc(N(CC2=NCCN2)c2cccc(O)c2)cc1	0	0	?	?	23µM
C=CCCC(=O)Nc1nc(C)c(-c2csc(Nc3cc(OC)ccc3OC)n2)s1	?	?	-	3.2µM	-
COCCNC(=O)c1cc2oc3ccccc3c2n1C	-	-	0	12.6µM	0
C[C@H]1CCC[C@@H](O)CCC/C=C/c2cc(O)cc(O)c2C(=O)O1	?	?	0	-	?
Cc1ccc(C)c(OCCCn2c(-c3ccc(Cl)cc3)nc3ccccc3c2=O)c1	0	0	0	-	0
O=C(NCCc1ccccc1)C(=O)c1c(-c2ccccc2)cc2ccccn12	0	0	0	0	0
COc1cc(=O)n2c(c1C(=O)NC(C)c1ccco1)CCN(Cc1cc3ccccc3o1)CC2 (centres undefined)	0	0	-	-	-
COc1ccc(C(NC(C)=O)c2ccc3cccnc3c2O)cc1OC (centres undefined)	7.9µM	?	-	-	-
CCC(=O)Nc1nc(-c2ccccc2)ns1	-	-	0	0	0
N#C/C(=C/c1ccc(-c2ccc(Br)cc2)o1)C(=O)NC1CCCCC1	?	?	?	14µM	?
Cc1ccc(C)c(-n2nnnc2Sc2nnnn2-c2ccccc2)c1	-	-	?	11µM	15µM
CCOc1ccccc1CNc1ncnc2c1nc1n2CCCC1	0	0	?	-	-
CCN(CC(=O)NC(C)(C)C)C(=O)c1ccccc1SCC(=O)NC1CCCCCCC1	0	0	0	-	0
SMILES	VACV mCherry inh	VACV Venus inh	Lassa entry inh	HCV inh	MARV entry inh
CC(c1ccccc1)N(CCC(c1ccccc1)C1CCOC(C)(C)C1)C(=O)c1ccco1 (centres undefined)	0	0	?	0	4µM
CN1C(=O)C(=Cc2ccc(OCCN(C)c3ccccn3)cc2)C(=O)N(C)C1=O	-	-	-	0	-
Cc1cccc(N2C(=O)/C(=C/c3cccnc3)SC2=S)c1	0	0	?	0	?
CC(=O)Nc1sc2c(c1-c1nc3ccccc3s1)CCN(C(C)C)C2	12.6µM	10µM	-	8.91µM	-
O=C(NCCCc1ccccc1)c1cccc(NC(=O)C2CCCCC2)c1	0	0	?	4.5µM	-
C#CCN1C(=O)CC[C@@]23C1=NC(C(=O)OC)=C(C(=O)OC)[C@@H]2N(Cc1ccccc1)c1ccccc13	-	-	-	-	0
Cc1ccc2ncc(C(=O)NCc3ccccc3Cl)c(=O)n2c1	0	0	-	-	0
Cc1cccc(N2CCN(C(=O)C3CCN(S(=O)(=O)c4cccs4)CC3)CC2)c1C	?	0	?	-	0
Cc1cc(OC(C)C(=O)NCc2cccnc2)c2c(C)c(Cc3ccccc3)c(=O)oc2c1 (centres undefined)	-	-	-	13µM	-
